Experimental data: PMC4552634, “A New Set of Chemical Starting Points with Plasmodium falciparum Transmission-Blocking Potential for Antimalarial Drug Discovery” (PLoS ONE, 2015)
Hit rate of the full screen: of about 13,000 compounds, about 3,200 (25%) showed an effect of 50% or more. The list shows a part of the results.

tested on: P. falciparum stage V gametocytes; set-up: BacTiter-Glo ATP luminescence viability of purified stage V gametocytes in 384-well plates, per cent inhibition versus DMSO; conditions: 48 h, 5 µM; inhibitor

Row | Structure (SMILES) | % Inhibition
1 | O=C(Nc1ccc(Oc2ccccc2)cc1)N(Cc1ccc(-c2cccc(CN3CCNCC3)c2)cc1)C1CCN(Cc2ccccc2)CC1 [TCMDC-139637] | 111.2%
2 | COc1ccccc1CCCN1C(=O)C(c2ccccc2)(c2ccccc2)N=C1N [TCMDC-136504] | -6.463%
3 | N#Cc1ccc(CN2CCCN(c3ccc(NC(=O)c4ccc(F)cc4)cc3)CC2)cc1 [TCMDC-134984] | -24.83%
4 | N#Cc1ccc(NC(=O)c2ccc(Cc3ccc4c(c3)CCN(C3CCC3)CC4)cn2)cc1 [TCMDC-136453] | 22.22%
5 | COC(=O)Nc1cc(C(F)(F)F)ccc1N1CCCC(NS(=O)(=O)c2ccc(C(C)(C)C)cc2)C1 (centres unmarked) [TCMDC-134158] | -30.72%
6 | CC1(C)C(=O)Nc2ccccc2N1C(=O)CN1CCN(c2ccccc2O)CC1 [TCMDC-124856] | -25.41%
7 | COc1ccc(CCCc2nc(N)nc(N)c2-c2ccc(Cl)cc2)cc1 [TCMDC-137358] | -7.157%
8 | COc1ccc(S(=O)(=O)NC2CCN(c3ccnc4cc(Cl)ccc34)C2)cc1 (stereo not drawn) [TCMDC-133649] | 9.561%
9 | CC(=O)N(C)c1ccc(C(=O)Nc2cccc(-c3cccc(-c4nc5c(C)cccc5[nH]4)c3)c2)cc1 [TCMDC-136850] | -24.43%
10 | Cn1c(Nc2cc(C(C)(C)C)on2)nc2cc(Nc3ccnc(Nc4cccc(CS(C)(=O)=O)c4)n3)ccc21 [TCMDC-141893] | 24.31%
11 | N#Cc1cccc(COC(=O)C2=C(COc3ccccc3Cl)NC(=O)NC2c2c[nH]c3cnccc23)c1 (centres unmarked) [TCMDC-136331] | 5.465%
12 | CCN(CC)C(=NC(=N)NCCCCCCNC(=N)N=C(Nc1ccc(Cl)cc1)N(CC)CC)Nc1ccc(Cl)cc1 [TCMDC-131807] | 113%
13 | O=C(Nc1ccc(Cl)cc1)N[C@H]1CCN(CCCCCNC(=O)C2CC2c2ccc(Cl)c(Cl)c2)C1 (stereo partly drawn) [TCMDC-136262] | 1.23%
14 | COc1ccc2ncc(F)c(CCN3CCC(NCc4cc5c(cn4)OCCS5)CC3)c2c1 [TCMDC-134569] | 54.76%
15 | O=C(Nc1ccccc1Oc1ccccc1)NC1CCN(c2ccnc3cc(Cl)ccc23)C1 (centres unmarked) [TCMDC-133401] | -4.379%
16 | COc1ccc2nccc([C@@H](O)CN3CCC(NCc4nc5c(OCc6ccccc6)cccc5[nH]4)CC3)c2c1 [TCMDC-141083] | 34.25%
17 | CCCc1cc2c3c(N)nc(N)nc3ccc2n1C(CC)CC [TCMDC-137312] | 13.64%
18 | Cc1[nH]c(C)c(-c2ccc(-c3ccc(Cl)cc3)cc2)c(=O)c1Cl [TCMDC-137416] | 50.46%
19 | COC(=O)/C=C/c1ccc(CC(C)NCC(O)c2cccc(Br)c2)cc1 (centres unmarked) [TCMDC-131443] | 13.24%
20 | CCCOc1ccc(-c2nonc2NC(=O)c2cccc(OC)c2)cc1OCCC [TCMDC-124765] | 56.26%
21 | Cc1cccc2[nH]c(-c3cccc(-c4cccc(NC(=O)c5cnccc5C(F)(F)F)c4)c3)nc12 [TCMDC-137118] | 53.02%
22 | CC1CN=C(c2ccc(NC(=O)Nc3ccc(C4=NCC(C)N4)cc3)cc2)N1 (centres unmarked) [TCMDC-137210] | -10.63%
23 | Cc1cc(NN=Cc2cccc(Cl)c2)c2ccccc2n1 [TCMDC-142060] | -14.77%
24 | O=C(Nc1cccc(-c2cccc(-c3nc4ccc(C(F)(F)F)cc4[nH]3)c2)c1)c1ccncc1 [TCMDC-136963] | -4.28%
25 | O=C(/C=C/c1ccc(O)cc1)NC1CCC(CN2CCC(c3c[nH]c4ccccc34)CC2)CC1 (centres unmarked) [TCMDC-139719] | 17.65%
26 | COc1cc2nc(N(C)CC3COc4ccccc4O3)nc(N)c2cc1OC.Cl (stereo not drawn) [TCMDC-131889] | -22.31%

Row | Structure (SMILES) | % Inhibition
27 | CN(Cc1cc(C(F)(F)F)cc(C(F)(F)F)c1)C(=O)C1CNCC1c1ccc(F)cc1 (stereo not drawn) [TCMDC-137553] | 10.31%
28 | COc1ccc2nccc(N3CCC(NCCNCc4cc5c(cn4)OCCO5)C3)c2n1 (centres unmarked) [TCMDC-134650] | 71.62%
29 | O=C(Nc1ccc2c(c1)CCNCC2)c1ccc(-c2ccc(Cl)cc2)cc1 [TCMDC-141480] | 106.4%
30 | CCCCCc1ccc(NC(=O)Nc2ccc(Cn3ncc(N4CCCNCC4)c(Cl)c3=O)cc2)cc1 [TCMDC-133312] | -21.48%
31 | CCn1c(-c2nonc2N)nc2c(-c3cccc(NC(=O)Nc4cccc(Cl)c4)c3)ncc(OCCCN)c21 [TCMDC-136193] | 104.3%
32 | C#CCOc1ccc2ccccc2c1CNCCCCCCNCc1c(OCC#C)ccc2ccccc12 [TCMDC-137838] | 115.4%
33 | Cc1noc(C)c1-c1cccc(CNCc2cccc(-c3ccc(-c4nc5cccc(C)c5[nH]4)cc3)c2)c1.O=C(O)C(F)(F)F [TCMDC-133056] | -10.48%
34 | CCCCSc1nc2c(c(=O)n1Cc1ccco1)C1(CCCCC1)Cc1ccccc1-2 [TCMDC-123896] | -14.5%
35 | Oc1cc2c(cc1CN1CCN(Cc3ccc(Cl)s3)CC1)CCC2 [TCMDC-124882] | -46.75%
36 | FC(F)(F)Oc1cccc(CNc2noc(-c3sccc3Br)n2)c1 [TCMDC-134186] | 1.419%
37 | CC(=O)NC1=NC(C)(C)N(OCc2ccc(Cl)c(Cl)c2)C(NC(C)=O)=N1 [TCMDC-131594] | -1.877%
38 | Cc1cccc(-n2nc(C)c3c2NC(=O)CC3C(=O)c2ccc(Cl)s2)c1 (centres unmarked) [TCMDC-124735] | 9.48%
39 | CN(C)CCC(O)C=C(c1ccc(Cl)cc1)c1ccc(Cl)cc1 (centres unmarked) [TCMDC-132094] | 12.81%
40 | Cc1cn(CC(=O)Nc2cccc(-c3cccc(-c4nc5ccc(C(F)(F)F)cc5[nH]4)c3)c2)c(=O)[nH]c1=O [TCMDC-137036] | 18.51%
41 | COc1cc2nc(Nc3ccc4c(ccn4Cc4ccccc4)c3)nc(Nc3ccc4c(ccn4Cc4ccccc4)c3)c2cc1OC [TCMDC-138237] | 94.63%
42 | COc1ccc2cc(C=NNc3nc4ccccc4[nH]3)c(Cl)nc2c1 [TCMDC-124889] | -71.34%
43 | O=C(/C=C/c1ccc(Cl)c(Cl)c1)NCCCCCN1CCC(n2c(=O)[nH]c3ccccc32)CC1 [TCMDC-139330] | -42.06%
44 | COc1ccc2c(c1)nc(CN=C(N)N)n2Cc1ccc(Cl)cc1 [TCMDC-142042] | 28.73%
45 | CCCCC(CCCC)CN1C(=O)C(c2ccccc2)(c2ccccc2)N=C1N [TCMDC-136878] | -47.08%
46 | CCCCCCN1CCN(Cc2cccc(NC(=O)c3cc4ccccc4s3)c2)CC1 [TCMDC-134621] | -21.73%
47 | Cc1nnc(N2C(=N)SC(=Cc3ccc(-c4ccc(OC(F)(F)F)cc4)o3)C2=O)s1 [TCMDC-124487] | 0.8925%
48 | Clc1ccc(OC2CCC(Cn3ccnc3)(c3ccc(Cl)cc3Cl)CC2)c(Cl)c1 (centres unmarked) [TCMDC-132089] | 67.21%
49 | CC(C)CNCc1ccc(-c2cccc(CN(CCCN3CCN(C)CC3)C(=O)/C=C/c3ccccc3)c2)cc1 [TCMDC-140542] | 91.48%
50 | CCCCCN1CCN(Cc2cccc(NC(=O)c3ccc(Cl)c(Cl)c3)c2)CC1 [TCMDC-134616] | -65.82%
51 | CCCCN(Cc1cnccc1-c1ccc(Br)cc1)c1ccc(C(O)(C(F)(F)F)C(F)(F)F)cc1 [TCMDC-135242] | 23.71%
52 | O=C(O)C(F)(F)F.c1cc(CNCCc2ccncc2)cc(-c2ccc(-c3nc4ccccc4[nH]3)s2)c1 [TCMDC-132842] | -14.4%

Row | Structure (SMILES) | % Inhibition
53 | Clc1ccccc1OCc1ccccn1 [TCMDC-125865] | -0.5645%
54 | Clc1cnc2ccc3c(c2c1CCN1CCC(NCc2cc4c(cn2)OCCO4)CC1)OCCO3 [TCMDC-134566] | 24.75%
55 | CC(CCc1ccccc1)NCC(O)c1cccc(C(F)(F)F)c1 (stereo not drawn) [TCMDC-131247] | 18.39%
56 | COc1ccc2c(c1)C(C)(CCCN(C)C)C(=O)N2C (centres unmarked) [TCMDC-138945] | 13.31%
57 | O=C(Nc1cccc(OCc2ccccc2)c1)c1ccc(CN2CCC(Cc3ccccc3)CC2)cc1 [TCMDC-136885] | -23.99%
58 | c1ncc(CCNc2nc(Nc3ccc4c(c3)OCO4)nc(NC3CCCC3)n2)[nH]1 [TCMDC-139739] | 13.1%
59 | O=C(Nc1cccc(CN2CCN(Cc3cccc(O)c3)CC2)c1)c1ccc(Cl)c(Cl)c1 [TCMDC-134618] | 76.18%
60 | O=C(/C=C/c1ccc(Cl)c(Cl)c1)NCCCCCN1CCCN(C(=S)Nc2cccc(Cl)c2)CC1 [TCMDC-135894] | 9.594%
61 | CS(=O)(=O)c1ccc(CCNCc2ccc(-c3ccc(CN(C(=O)C4CCCC4)C4CCN(Cc5ccccc5)CC4)cc3)nc2)cc1 [TCMDC-141511] | 48.38%
62 | O=C(Nc1cccc(F)c1)NC1CCN(c2ccnc3cc(Cl)ccc23)C1 (centres unmarked) [TCMDC-133655] | -21.12%
63 | Cc1cnc(C(=O)Nc2ccc(-c3cccc(-c4nc5ccccc5[nH]4)c3)cc2)cn1 [TCMDC-137026] | -17.4%
64 | N#Cc1cccc(NC(=O)C2=C(CCc3ccc4c(c3)OCO4)NC(=O)NC2c2cccc(C#N)c2)c1 (stereo not drawn) [TCMDC-136054] | 65.54%
65 | Cc1cc(NC(=O)Nc2ccc3sccc3c2)c2ccccc2n1 [TCMDC-138970] | 36.17%
66 | Cc1cc2cc(-c3ccc(CN)cc3)ccc2nc1N [TCMDC-137774] | 101.7%
67 | Oc1ccc2ccccc2c1C=NNc1nc(Nc2ccccc2)nc(Nc2ccccc2)n1 [TCMDC-125790] | 78.83%
68 | CCCCCCc1cnc2nc(N)nc(N)c2c1C [TCMDC-138065] | 8.256%
69 | CCC(NC[C@@H](O)[C@H](Cc1ccccc1)NC(=O)c1cc(C2CCCC2)cc(N2CCCC2=O)c1)c1cccc(Cl)c1 (some centres unmarked) [TCMDC-135265] | 4.239%
70 | O=C(Nc1cccc(C(F)(F)F)c1)NC1CCN(c2ccnc3ccccc23)CC1 [TCMDC-133586] | -4.951%
71 | COc1cc2nc(N3CCC(CNCc4ccc(-c5ccc(C(F)(F)F)cc5)cc4)CC3)nc(N)c2cc1OC [TCMDC-138757] | 94.11%
72 | COc1ccccc1-c1ccc2nnc(SCC(=O)Nc3ccc4c(c3)OCCO4)n2n1 [TCMDC-124319] | 10.92%
73 | CC(C)(C(=O)NCCC1CCN(CCCCCNC(=O)/C=C/c2ccc(Cl)c(Cl)c2)CC1)c1ccc(Cl)cc1 [TCMDC-140002] | 52.94%
74 | O=[N+]([O-])c1cccc(CNCC2CCN(Cc3ccc(C(F)(F)F)cc3)CC2)c1 [TCMDC-141209] | 21.63%
75 | CC[C@@H]([C@@H](Cc1cc2ccccc2s1)C(=O)N[C@@H](CCCCNC(=O)OCc1ccccc1)C(=O)Nc1ccccn1)N(O)C=O [TCMDC-138086] | 8.625%
76 | CN1CCN(Cc2ccc(-c3cccc(-c4nc5ccccc5[nH]4)c3)cc2)CC1 [TCMDC-132542] | 58.54%
77 | CCN(CC)c1cc(C)c2cc(NC(=O)c3cc(=O)c4ccccc4o3)ccc2n1 [TCMDC-123592] | 0.01985%
